Test results from PubChem BioAssay.
Values joined by “and” are separate entries in the source; they are usually repeats but may differ in a detail not shown here. Identical values can stand only once.

Assay: MM1S cell viability effects, profiling panel, calcein-AM fluorescence, 48 h, basal (AID 1165);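 also: viability of MM1S multiple myeloma cells under basal unstimulated conditions; test concentration not given here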
Conditions: higher = more signal
For `COC(=O)C1=C(C)N(Cc2ccccc2)[C@]23O[C@](C(=O)OC)(C(=O)N2[C@@H]1c1ccccc1)[C@@H](C(=O)OC)[C@H]3C(=O)OC`, the z-score was 0.185 and 0.568. For `CO[C@@H]1COC(=O)CC=C[C@H](C)COC(=O)[C@H](C)NC(=O)CC=C[C@H]1C`, the z-score was 0.122. For `COC(=O)C1=C(C)N(Cc2ccccc2)C2=C(C(C)=O)[C@H](c3ccccc3)[C@@](O)(C(=O)OC)C(=O)N2[C@@H]1c1ccccc1`, the z-score was 0.592 and 0.378. In the case of `C[N+](C)(C)CCCCNC(=O)[C@H]1C[C@H]2C(=O)N[C@@H](CCCC[N+](C)(C)C)C(=O)N2[C@H]1c1cccc(OCCO)c1`, the z-score is reported as -0.485 and -1.67. `CCOC(=O)NN=C1C[C@@H](O)[C@@H](O)[C@@H]2[C@@H]3C(=O)N(Cc4ccc5c(c4)OCO5)C(=O)[C@@H]3CC[C@@H]12` gave a z-score of 0.511. In the case of `C[N+](C)(C)CCCCNC(=O)[C@H]1C[C@H]2C(=O)N[C@@H](CCCC[N+](C)(C)C)C(=O)N2[C@H]1c1ccc(O)cc1`, the z-score is reported as -0.088 and -0.298. For `O=c1n(-c2ccccc2)c(=O)n2n1CC[C@@H]1C(=NOC[C@@H](O)COCc3ccco3)[C@H]3O[C@H]3[C@@H](O)[C@@H]12`, the z-score was 0.256 and -0.207. With `C=C[C@@H](C)[C@H](O)c1ccc(O)c2ccccc12` the z-score was -2.66 and -2.63. For `COC(=O)C1=C(C)N(Cc2ccccc2)C2=C(C(C)=O)C[C@@](O)(C(=O)OC)C(=O)N2[C@@H]1c1ccccc1`, the z-score was 1.11 and 0.699. In the case of `CCC[C@@H]1C[C@@]1(CCC)[C@@H](NC(=O)c1ccc(-c2ccccc2)cc1)c1cccc(Cl)c1`, the z-score is reported as -2.16 and -0.143. For `C=CCN(CCCC)C(=O)C1N(CCOCCO)C(=O)C2C(C(=O)O)C3C=CC21O3` (stereo unspecified), the z-score was 0.929 and 0.966.
